172 sequences from paper PMC6212790, “How bacterial xenogeneic silencer rok distinguishes foreign from self DNA in its resident genome” can be followed below.

In all, about 33,000 sequences were measured (“e-score”: median about -0.038, highest 2% from about 0.33 on). What follows is part of a selection rich in the highest values, with near analogues and random picks from the rest.

This assay addresses T1, GST-Rok-C97-191 (Bacillus subtilis subsp. subtilis str. …, UniProt O34857 97-191).
T1 sequence: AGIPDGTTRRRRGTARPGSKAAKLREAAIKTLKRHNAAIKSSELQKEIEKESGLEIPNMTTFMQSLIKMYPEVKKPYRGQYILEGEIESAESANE
Put plainly: protein binding microarray; Rok is a gene silencer of Bacillus subtilis; high values mean tight binding. As to conditions: protein: recombinant; tags: GST (pTH5325, pDEST15-Magic modified); dsDNA, one strand shown. The method, boiled down: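 Every oligonucleotide joins a 25-mer constant primer to a 35-mer variable part drawn from a de Bruijn sequence of order 10, so each non-palindromic 8-mer appears at least 32 times and each palindromic 8-mer 16 times. The preference for every 8-mer is reported as a unitless, rank-based enrichment score (E-score). This score spans 0.5 for the most favored 8-mer to −0.5 for the most disfavored.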
Consider CAGCTGCA, for which the binding signal was found to be -0.0452 E-score.

Consider AACTAGCG, for which the binding signal worked out at 0.256 E-score.

With CGAGCCGA, the binding signal stood at -0.177 E-score.

Take AGTTACAT: the binding signal amounted to 0.342 E-score.

AGCTAGGA: the binding signal is -0.00935 E-score.

On to CGTTTCAG, for which the binding signal is -0.0327 E-score.

In the case of CATCTACC, the binding signal was 0.222 E-score.

Regarding ACTCTTTA, the binding signal amounted to 0.0447 E-score.

Take AGATGTAT: the binding signal was determined as 0.264 E-score.

Regarding CTGTAAAA, the binding signal stood at 0.0478 E-score.

Turning to GAGCCTAC, the binding signal was -0.193 E-score.

On to CATTCCGA, for which the binding signal came to -0.0936 E-score.

For the sequence GCCGCGCA, the binding signal stood at -0.14 E-score.

For GGGTAGCA, the binding signal is -0.148 E-score.

As for CAATCTAC, the binding signal is 0.395 E-score.

As for ATCGCCGC, the binding signal was determined as -0.0266 E-score.

With TCACTACA, the binding signal was found to be -0.0801 E-score.

AATGTAAG: the binding signal was 0.112 E-score.

Regarding ATGTATAG, the binding signal was 0.264 E-score.

As to AGATAGTG, the binding signal is 0.174 E-score.

With GATAGCTA, the binding signal is 0.367 E-score.

As for GCCATTGA, the binding signal was determined as -0.0503 E-score.

ATACAAAA: the binding signal was 0.276 E-score.

In the case of TAAAGTCA, the binding signal is -0.0164 E-score.

Turning to CTCGCAAA, the binding signal is 0.0435 E-score.

Regarding GTGCGGGA, the binding signal worked out at -0.196 E-score.

Take GAGTAATA: the binding signal is 0.182 E-score.

Consider ACGCACCA, for which the binding signal was -0.186 E-score.

As for AATAGCTG, the binding signal is 0.186 E-score.

Take ACTAGAAT: the binding signal was 0.349 E-score.

As to GCACTATA, the binding signal amounted to 0.0612 E-score.

As to AATTACTA, the binding signal stood at 0.43 E-score.

For the sequence ATCTATTA, the binding signal was determined as 0.353 E-score.

In the case of GAACTACC, the binding signal was determined as 0.367 E-score.

Consider GAATGTTA, for which the binding signal was 0.159 E-score.

CTAGTTAC: the binding signal was found to be 0.38 E-score.

With GCGATATA, the binding signal was 0.282 E-score.

For AAATAGAA, the binding signal came to 0.36 E-score.

Take ACTAGTAC: the binding signal stood at 0.393 E-score.

In the case of AACTAAAG, the binding signal was -0.0536 E-score.

With AGCTAGAT, the binding signal is 0.152 E-score.

Take GCTCACTA: the binding signal was found to be 0.0154 E-score.

In the case of AGTAGTTA, the binding signal was 0.424 E-score.

On to CTAATAGA, for which the binding signal came to 0.252 E-score.

ACACTACC: the binding signal came out at -0.0628 E-score.

In the case of ACGTAGAT, the binding signal was determined as 0.219 E-score.

As to ATATGTAC, the binding signal worked out at 0.309 E-score.

For the sequence AGTGGATG, the binding signal was -0.131 E-score.

As for AACGTGGC, the binding signal was -0.0901 E-score.

CTGGTAGC: the binding signal amounted to -0.00597 E-score.

With AACTACGT, the binding signal came out at 0.338 E-score.

Turning to GATAGTAA, the binding signal was found to be 0.367 E-score.

In the case of CGTAAAAA, the binding signal is -0.0178 E-score.

For the sequence ACTATTAA, the binding signal is 0.302 E-score.

Turning to TACCGATA, the binding signal is 0.339 E-score.

For ACAGAGAG, the binding signal is -0.125 E-score.

Take AATATACA: the binding signal was determined as 0.394 E-score.

For ATTTAGGG, the binding signal came out at -0.024 E-score.

For the sequence CTGGCCCC, the binding signal came to -0.197 E-score.

Take CGACCACA: the binding signal came to -0.0849 E-score.

Take ATCAGTGC: the binding signal is -0.0896 E-score.

As to TTAGCTAA, the binding signal was 0.263 E-score.

On to CCTAGTAA, for which the binding signal was 0.145 E-score.

For GAATCGGA, the binding signal is -0.078 E-score.

For the sequence AAGTACAA, the binding signal worked out at 0.349 E-score.

As to ATTCTACG, the binding signal is 0.179 E-score.

For ACATTTAC, the binding signal came out at 0.315 E-score.

For the sequence CTGCTACC, the binding signal was found to be -0.0872 E-score.

On to CAAATGGC, for which the binding signal is 0.0931 E-score.

For the sequence AAACTGGG, the binding signal was -0.197 E-score.

Take AGCATAAG: the binding signal is -0.133 E-score.

For AGTAGTTC, the binding signal was 0.398 E-score.

Consider ACAAAAAA, for which the binding signal is 0.136 E-score.

For ATCTACTC, the binding signal came out at 0.206 E-score.

For GAATAAAC, the binding signal is 0.0598 E-score.

Consider GTCGCCTA, for which the binding signal is -0.125 E-score.

In the case of GTCGTAAC, the binding signal was determined as 0.0491 E-score.

For the sequence ACGCTAAG, the binding signal is 0.0377 E-score.

AGCGCCCC: the binding signal turned out to be -0.198 E-score.

For CACCTATA, the binding signal turned out to be 0.223 E-score.

CTCTACAA: the binding signal amounted to 0.00826 E-score.

Regarding CGTACGTA, the binding signal is 0.05 E-score.

As to AAATTACG, the binding signal is 0.273 E-score.

For CAGTTATG, the binding signal is 0.0833 E-score.

With TGCTAGAA, the binding signal came out at 0.364 E-score.

For AGAATGCG, the binding signal is 0.105 E-score.

On to CGTAGTTA, for which the binding signal came to 0.199 E-score.

For the sequence CAATAATA, the binding signal was 0.312 E-score.

For the sequence TAGCTACA, the binding signal was determined as 0.353 E-score.

Consider GTATTTGA, for which the binding signal was 0.0326 E-score.

In the case of AACTACAG, the binding signal was 0.327 E-score.

As for CTGTAGAA, the binding signal amounted to 0.258 E-score.

For the sequence GGAGTTGA, the binding signal is -0.137 E-score.

With GCACTTGA, the binding signal was -0.0251 E-score.

With AATATACC, the binding signal was 0.353 E-score.

With AGTAACTC, the binding signal is 0.0388 E-score.

In the case of ATTACTCG, the binding signal came out at 0.198 E-score.

For ACCCGCTA, the binding signal was 0.0179 E-score.

Consider CATAACGC, for which the binding signal is 0.0154 E-score.

On to CGTAAGTA, for which the binding signal was 0.16 E-score.

On to AGCAGTAT, for which the binding signal is 0.0236 E-score.

Regarding TAGAATCA, the binding signal turned out to be 0.222 E-score.

Take ATAGTTTC: the binding signal worked out at 0.292 E-score.

With AACATACT, the binding signal was 0.0962 E-score.

ATAATTTC: the binding signal was found to be 0.36 E-score.

For the sequence GGAATGGA, the binding signal stood at -0.114 E-score.

GTAGCTAC: the binding signal is 0.428 E-score.

For GACCTTGC, the binding signal is -0.129 E-score.

Regarding CTATAGAA, the binding signal worked out at 0.283 E-score.

On to TGTATACA, for which the binding signal is 0.37 E-score.

ACTCGTAC: the binding signal is 0.0277 E-score.

Consider AAGATTGC, for which the binding signal stood at -0.0164 E-score.

Consider AACTTATC, for which the binding signal was found to be 0.168 E-score.

Regarding CAAGAACC, the binding signal is -0.0441 E-score.

As to AATACAAA, the binding signal is 0.313 E-score.

As to ACGGAAAG, the binding signal turned out to be -0.117 E-score.

CATACATA: the binding signal stood at 0.234 E-score.

Take AATTCTAC: the binding signal worked out at 0.421 E-score.

For CCTATATA, the binding signal came to 0.283 E-score.

On to AGTAACTG, for which the binding signal amounted to 0.124 E-score.

As to AAATATAG, the binding signal is 0.22 E-score.

GCGTCCAA: the binding signal was -0.0249 E-score.

For the sequence CCTACTTC, the binding signal came to 0.0914 E-score.

With AAAAATGT, the binding signal turned out to be 0.129 E-score.

On to AATATAGC, for which the binding signal came to 0.349 E-score.

As for CTAGTACA, the binding signal worked out at 0.265 E-score.

As to GAATATTA, the binding signal is 0.2 E-score.

On to GACTACTC, for which the binding signal stood at 0.127 E-score.

Consider GGTTTCTA, for which the binding signal was 0.353 E-score.

For ATGATAGG, the binding signal was 0.0735 E-score.

On to AGTAGGTA, for which the binding signal is 0.4 E-score.

With GGGTAGTA, the binding signal stood at 0.3 E-score.

For the sequence AGTAGCTA, the binding signal came out at 0.37 E-score.

In the case of AAAATAGA, the binding signal was found to be 0.271 E-score.

With GAACTAGC, the binding signal came to 0.205 E-score.

With AATCTATA, the binding signal was determined as 0.4 E-score.

For the sequence AACAAGTT, the binding signal was 0.0415 E-score.

On to ACAAATAA, for which the binding signal is 0.246 E-score.

With CTAGATTC, the binding signal was 0.166 E-score.

AAATATAT: the binding signal is 0.417 E-score.

Regarding GTATATGA, the binding signal was 0.224 E-score.

For CCACTCTC, the binding signal was -0.129 E-score.

For the sequence AACTAAAA, the binding signal worked out at 0.347 E-score.

With GGCTTGAA, the binding signal was found to be -0.105 E-score.

For the sequence ATACACAT, the binding signal worked out at 0.214 E-score.

In the case of CTGCTATA, the binding signal was 0.039 E-score.

In the case of CTTCCTCA, the binding signal is -0.0806 E-score.

Consider ACCTATTC, for which the binding signal is 0.0409 E-score.

On to TCTATGCA, for which the binding signal was 0.172 E-score.

Turning to CAAGTATA, the binding signal is 0.251 E-score.

Regarding TCAAGGAA, the binding signal was -0.0876 E-score.

GCTAACAC: the binding signal is -0.0971 E-score.

Take ATAAAATG: the binding signal is 0.246 E-score.

Regarding AGTATCTG, the binding signal is 0.198 E-score.

AGCAATTC: the binding signal is 0.115 E-score.

As to ACAGATAC, the binding signal is 0.252 E-score.

With GTATTAGA, the binding signal is 0.171 E-score.

GGTAGGTA: the binding signal stood at 0.331 E-score.

Regarding GACTTATA, the binding signal turned out to be 0.279 E-score.

As to ACTACTGA, the binding signal was 0.269 E-score.

As for GATGAAGC, the binding signal was 0.0229 E-score.

Regarding AAAGTTTG, the binding signal was found to be -0.0186 E-score.

For the sequence ATATCTAC, the binding signal turned out to be 0.377 E-score.

Regarding GCAAACTA, the binding signal turned out to be 0.385 E-score.

As to ACCAACTA, the binding signal was 0.161 E-score.

Take GACTCTCA: the binding signal is -0.0851 E-score.

Regarding TAATTACA, the binding signal was 0.396 E-score.

As for CGGCACTA, the binding signal is 0.0999 E-score.

For the sequence CAATAGTC, the binding signal worked out at 0.0177 E-score.

Regarding AGCTTTGA, the binding signal stood at 0.0387 E-score.

Regarding CATAGTTA, the binding signal was 0.275 E-score.

Turning to CATTTATC, the binding signal is 0.218 E-score.
